Experimental findings from ChEMBL document CHEMBL3988442, “University of Dundee, Small-Polar-MMV Screening Library” (2021) are described below.

About 13,000 (27%) of roughly 48,000 compounds showed an effect of 50% or more. The list shows a part of the results.

The subject of the experiment is Wolbachia pipientis. In words: Anti-Wolbachia Cell-Based Screen. The class given is functional. Also noted: scale not given: in the data most compounds retested in dose-response had high values. To be noted: 5 µM.
As for `N#CC1(NC(=O)Cn2nnc(-c3cc4ccccc4o3)n2)CCCC1`, the “Percent Effect” value is 6.129%. Next, `Cn1cccc1C(=O)Nc1cc(F)ccc1OCC1CCCO1` (stereo not given): -3.687%; `COc1ccc(NC(=O)CCc2c(C)nc3cc(O)nn3c2C)cn1`: 3.127%.

With `O=C(N[C@@H]1CN(Cc2ccoc2)C[C@@H]2CCCO[C@@H]21)C1CCC1`, the “Percent Effect” value was determined as 85.36%. Next, `COc1ccccc1Oc1ncccc1CNC(=O)[C@H](C)O`: -22.76%. Next, `Cn1ccnc1CN1CCC2(CC1)COC2.O=C(O)C(F)(F)F`: 97.83%; `Nc1ncc(-c2cccc(NC(=O)[C@@H]3CCCCN3)c2)cn1`: 116.6%; `CCc1ncc2c(n1)CN(CC(=O)N1CCc3sccc3C1)CC2`: 0.7848%. In the case of `CC(CC#N)N(C)Cc1ccc(F)cc1F` (stereo not given), the “Percent Effect” value came to -4.017%. Next, `CNC(=O)NCC(=O)N(C)C(c1ccc(Cl)cc1)c1cccnc1` (stereo not given): 108.8%; `Cc1nc[nH]c1-c1nccn1CCCN(C)C`: -1.575%; `CN(C)C[C@H]1OC[C@@H]2CCN(S(=O)(=O)c3cccs3)C[C@@H]21.O=C(O)C(F)(F)F`: -5.421%. Under `O=C(CNC(=O)C1CC1)Nc1c(F)cccc1Oc1ccccc1` stands -3.554%.

For the molecule `COCC(=O)N1CC[C@]2(O)CCN(Cc3ccsc3)C[C@@H]2C1`, the “Percent Effect” value amounted to 113.5%. For the molecule `CNC(=O)[C@@H]1[C@H]2CN(Cc3ccoc3)CCN2C[C@H]1c1ccccc1`, the “Percent Effect” value is 117.2%.

On to `CC(CN1CCOCC1)NCC1CCN(c2cnn(C)c(=O)c2)CC1` (stereo not given), for which the “Percent Effect” value is -0.8467%. Take `N#Cc1cccc(OCCCN2CCN(C(=O)c3ccoc3)CC2)c1`: the “Percent Effect” value stood at -11.27%. As to `Cc1cc(C)c(OCC(=O)NS(=O)(=O)c2cccnc2)c(C)c1`, the “Percent Effect” value is -6.374%.

In the case of `O=C(N[C@@H]1CN(Cc2ccc(F)cc2)C[C@H]1O)c1cscn1`, the “Percent Effect” value worked out at 113.4%. Under `Cc1occc1-c1nc(NC2CCCC2)ncc1-c1ccccn1` stands 77.82%; under `CCOCCn1nc(C)cc1C(=O)N1C[C@@H](C)[C@](O)(C2CC2)C1`, -17.93%; under `CN(c1cccnc1N1CCCC1)S(=O)(=O)c1cccs1`, 3.267%. Regarding `COCC1CN(Cc2cc(C)on2)Cc2cn(C)nc21` (stereo not given), the “Percent Effect” value is given as 6.327%. Next, `COc1cc(C(=O)N(C)Cc2cc(C(=O)O)c(C)o2)cc(OC)c1OC`: -0.7675%; `Cn1ncc2ccc(C3CCCN(Cc4cccs4)C3)nc21` (stereo not given): 161.9%. Consider `COCCC1(CO)CCCN(CCCc2ccccc2)C1` (stereo not given), for which the “Percent Effect” value is -2.01%. In the case of `NC[C@H]1CC[C@H](C(NC(=O)CC2CCCCC2)c2ccccn2)CC1` (stereo not given in full), the “Percent Effect” value was determined as 140.5%. Next, `Cc1cccc(CN2C[C@@H]3COC[C@]3(CNC(=O)N3CCCC3)C2)n1.O=C(O)C(F)(F)F.O=C(O)C(F)(F)F`: 5.948%. Next, `CN(Cc1cnn(C)c1)C(=O)c1ccnc(OC2CCC2)c1`: -14.79%; `OC(CN(Cc1ccccc1)Cc1cccnc1)c1ccco1` (stereo not given): -6.799%.

As for `OCC(CO)Nc1ccc2ccc(Cl)c(Cl)c2n1`, the “Percent Effect” value was 21.88%. Consider `Cc1ccc(CN(C(=O)NCc2nnc3n2CCCCC3)C2CC2)o1`, for which the “Percent Effect” value was determined as 2.122%. Next, `O=C(NCCN1CCC(c2cccs2)CC1)c1ccc(F)cc1Cl`: 122.6%; `Cc1nc(N(C)C)ncc1C(=O)N(Cc1ccncc1)CC1CCCO1` (stereo not given): -9.755%. Under `CCC(CO)NC(=O)c1cc(COc2ccc(OC)cc2Cl)[nH]n1` (stereo not given) stands -12.2%; under `O=C(CCc1ccccc1)NCC1CCN(Cc2ccsc2)CC1`, 3.98%; under `Cc1cnc(N2CCC3(CC2)CC3CNC(=O)C2CCC2)nc1.O=C(O)C(F)(F)F` (stereo not given), -2.894%. Under `CCc1n[nH]c(C2CN(C(=O)CCc3cccs3)CCO2)n1` (stereo not given) stands 3.606%.

`N#Cc1ccccc1N1CCN(C(=O)NCC(=O)N2CCCC2)CC1`: the “Percent Effect” value is recorded as -1.371%. Next, `CN1CCC(c2cc(CCO)ncn2)C1` (stereo not given): 105.5%. `Cc1nc(CNCc2c(C)nn(C)c2N2CCOCC2)cs1`: the “Percent Effect” value is reported as -13.32%. Next, `CNC(=O)CN1CCOCC2(CCCN(Cc3ccc(F)cc3)C2)C1.O=C(O)C(F)(F)F.O=C(O)C(F)(F)F` (stereo not given): 113%.

In the case of `Cc1ccc(-c2nnc(C(C)N3CCn4c(C)nnc4C3)o2)cc1` (stereo not given), the “Percent Effect” value amounted to 7.305%. Under `O=C(CSc1nccc(-c2ccc3c(c2)OCO3)n1)N1CCOCC1` stands 110.7%; under `Cc1nn(C)c(C)c1CC(=O)N1CCCC(n2ccnc2)C1` (stereo not given), -6.925%; under `CCCOC1CCCN(C(=O)c2ccnnc2)C1` (stereo not given), 0.837%.

With `Cc1cc(CN(C)C(=O)NCC2CCS(=O)(=O)C2)no1` (stereo not given), the “Percent Effect” value is on record as -10.09%. Consider `Cc1noc(C)c1CC(=O)NCC(C)N1CCOCC1` (stereo not given), for which the “Percent Effect” value is given as 8.973%. Under `CCCc1n[nH]c(C2CN(C(=O)CCn3ccccc3=O)CCO2)n1` (stereo not given) stands 104.2%; under `CN(CC1CCCCO1)C(=O)c1ccnc(OC2CCC2)c1` (stereo not given), 4.497%; under `O=C(NCCc1cccs1)[C@H]1CO[C@H]2CCN(CC3CC3)C[C@H]2C1.O=C(O)C(F)(F)F`, 100.3%. Under `COCC1CN(C(=O)COc2ccc(C)cc2)Cc2cn(C)nc21.O=C(O)C(F)(F)F` (stereo not given) stands -4.21%; under `CNC(=O)c1cnc2n1CCN(C(=O)Cc1ccccn1)C2`, -2.51%; under `CC(NC(=O)c1coc(COc2cccc(F)c2)n1)c1nnc(N)s1` (stereo not given), -13.23%. Next, `CC(C)(C)OC(=O)Cn1cccc(S(=O)(=O)N2CCCC2)c1=O`: 1.983%; `CN1C2(CCN(Cc3ccc(F)cc3)C2)c2ccccc2S1(=O)=O` (stereo not given): 8.528%.

Turning to `COCc1ncn2c1CN(S(=O)(=O)c1cccc(F)c1)CC2`, the “Percent Effect” value was -3.986%. For `Cn1cncc1-c1nnc([C@H]2CCN(C3CCOCC3)C2)o1`, the “Percent Effect” value amounted to -2.913%. Next, `O=C(Nc1c(N2CCCC2)cccc1N1CCCC1)c1cnsn1`: -3.532%; `CCc1cnc(N2C[C@H](OCc3csc(C)n3)[C@H]3COC[C@H]32)nc1.O=C(O)C(F)(F)F.O=C(O)C(F)(F)F`: 4.189%; `N#Cc1cn(C2CC2)c(=O)n(CC(O)c2ccc(OC(F)F)cc2)c1=O` (stereo not given): -10.28%. Under `Cc1ncc(C(=O)N2CC(C(=O)N3CCOCC3)C2)c(C)n1` stands 106.6%; under `Cc1cc(C(=O)NC(C)CC(=O)c2cccs2)n(C)n1` (stereo not given), 104.4%; under `Cc1cnn(C2CN(CC(O)Cn3cccn3)C2)c1` (stereo not given), -31.52%. Next, `CN(C1CCc2ccccc2C1)S(C)(=O)=O` (stereo not given): -5.064%. With `Cc1ncccc1C(=O)N1CCC2(CCc3ccccc3C(=O)N2)C1` (stereo not given), the “Percent Effect” value is reported as 98.8%. Regarding `Cc1ccc(CNC2CCCc3c2cnn3C)s1.Cl` (stereo not given), the “Percent Effect” value was 1.48%. Regarding `O=C1NCCN1C1CCN(Cc2ccccn2)CC1`, the “Percent Effect” value worked out at -4.193%. Under `Cc1nc(CNC(=O)c2oc3ccccc3c2CN(C)C)oc1C` stands 12.17%; under `CN(C)C(=O)CNC(CC(F)(F)F)c1ccc(F)cc1` (stereo not given), -7.138%. `CCC(C(=O)NC(C)(C)C)n1cccc(OC)c1=O` (stereo not given): the “Percent Effect” value was -8.788%. Next, `Cc1noc(C)c1CN(C)c1ncnc2ccccc12`: 85.55%; `Cc1ccoc1C(=O)N1CCO[C@H]2[C@H](OCCN(C)C)CC[C@@H]21.O=C(O)C(F)(F)F`: -19.8%; `CN1CCCN(C(=O)NCCNc2cnccn2)CC1`: 104.7%.

Turning to `N#Cc1ccccc1N1CCCN(C(=O)CCn2cccn2)CC1`, the “Percent Effect” value is recorded as -8.555%. Under `O=C(C1CCC1)N1CCc2[nH]cnc2C12CCN(C1CCOCC1)CC2` stands 2.513%; under `O=C(NC1CC1)[C@H]1[C@@H]2CN(Cc3ccc(-c4ccn[nH]4)s3)C[C@@H]21`, -3.84%; under `Cc1cc(CN2CCN(C(C)c3nc(C(C)C)no3)CC2)no1` (stereo not given), 1.416%.

With `COc1ccc(CCNC(=O)NCc2cccc(C(N)=O)c2)cc1OC`, the “Percent Effect” value is given as 9.819%. Next, `COC1CCN(C(=O)c2csc(-c3ccccc3F)n2)CC1`: 15.42%. Under `CCC[C@@H]1CN(C(=O)c2cnc3ccccc3c2)C[C@H]1NS(C)(=O)=O` stands -44.49%.

`COc1ccc(-c2n[nH]cc2CN(C)Cc2nnc(C)o2)c(F)c1`: the “Percent Effect” value was 5.542%.

Turning to `CC(C)C(NC(=O)c1ccc(Cl)cc1Cl)C(=O)Nc1ccn(C)n1` (stereo not given), the “Percent Effect” value was -7.418%.

On to `O=C(CC1CCc2ccccc21)NC1(C(=O)O)CCCC1` (stereo not given), for which the “Percent Effect” value is listed as 9.016%. For the molecule `CC(C)c1nn(C)c(N(C)C)c1CNCc1ccc2c(c1)OCO2`, the “Percent Effect” value is -1.149%. Under `Cn1nnc2c1C(COCC1CC1)CN(C(=O)CC1=CCCCC1)C2` (stereo not given) stands -19.61%; under `c1ccc(Cn2ccnc2CN2CCCC2c2noc(C3CC3)n2)cc1` (stereo not given), 9.89%. Under `COCC1CN(C(=O)c2ccoc2)Cc2cnn(CC3CCOCC3)c21.O=C(O)C(F)(F)F` (stereo not given) stands 114.4%. Take `COc1ccc(C2(CNC(C)c3nnc(C)o3)CCCCC2)cc1` (stereo not given): the “Percent Effect” value is listed as -5.469%. Next, `COCCCNC(=O)Cc1cc(-c2ccc(Cl)cc2)on1`: 18.42%; `CN1CC(c2ccccc2)C2(CCN(C(=O)c3ccc[nH]3)CC2)C1=O` (stereo not given): -2.349%; `Cc1nc(-c2ccccc2)sc1CSCCS(C)(=O)=O`: 5.255%. Under `COCC1CN(CCc2ccc(OC)c(OC)c2)Cc2c1cnn2C` (stereo not given) stands 98.17%; under `COc1ncccc1CNCc1c(C(C)C)nn(C)c1N(C)C`, 7.273%; under `Cn1cccc1-c1cc(C(=O)N2CC(c3cccnc3)C2)[nH]n1`, -4.055%.

`CN(C)C(=O)CN1CCc2ncnc(N(C)C)c2CC1.O=C(O)C(F)(F)F`: the “Percent Effect” value came to 89.81%. In the case of `O=S(=O)(c1ccc(F)cc1)N1CCCn2cnc(CN3CCCC3)c2C1`, the “Percent Effect” value is reported as -4.272%. Next, `O=C(Nc1ccn(Cc2cccc3cccnc23)n1)C1COCCO1` (stereo not given): -13.67%; `CC(C)CC(O)C1CCN(C(=O)c2ccc(C(F)(F)F)nc2O)CC1` (stereo not given): -33.24%; `CCOc1cc(/C=C/c2ncc(C(=O)O)s2)cc(Br)c1OC`: 120.5%. Under `Cc1nc(NC(=O)NCc2nc3cccc(C)c3n2C)oc1C` stands 43.9%; under `OC[C@H]1CCCN1c1nccc(-c2cncnc2C2CCCCC2)n1`, 101.1%. Under `Cl.NC(C(=O)N1CCSc2ccccc2C1)c1ccccc1` (stereo not given) stands 93.09%.

As to `Cc1cc(CN(C)C(=O)NCc2ccnc(SC(C)(C)C)c2)no1`, the “Percent Effect” value is -6.174%.

On to `CCc1[nH]c2c(CNc3nc(C)cc(NC)n3)cc(C)cc2c1C`, for which the “Percent Effect” value was found to be -10.73%.
